# Assay results from the supplement of paper PMC13380429.
# Unmarked numbers belong to inactive results.
# Test system: Vero E6 infected with SARS-CoV-2
# Test: inhibition of SARS-CoV-2 cytopathic effect; higher = more antiviral protection, active = above 15
# Conditions: 10000 nM; 48 h
row,SMILES,inhibition of SARS-CoV-2 cytopathic effect [%]
1,CC(C)NCC(O)c1ccccc1Cl (stereo not drawn) [clorprenaline],-1.17
2,C[C@@H](c1ncncc1F)[C@](O)(Cn1cncn1)c1ccc(F)cc1F [voriconazole],1.37
3,O=C(O)C1=CCNCC1 [isoguvacine],2.12
4,Oc1cc2c(cc1O)CN(C(=S)NCCc1ccc(Cl)cc1)CCC2 [capsazepine],3.42
5,Cn1cnc2c(F)c(Nc3ccc(Br)cc3F)c(C(=O)NOCCO)cc21 [binimetinib],-12
6,CN(C)/C=N/c1c(I)cc(I)c(CCC(=O)O)c1I [iopodic-acid],-2.24
7,O=C(CBr)N1CC([N+](=O)[O-])([N+](=O)[O-])C1,0.95
8,N#Cc1cn([C@@H]2O[C@H](CO)[C@@H](O)[C@H]2O)c2ncnc(N)c12 [toyocamycin],-0.24
